Pf growth 48h = Primary qHTS for delayed death inhibitors of the malarial parasite plastid, 48 hour incubation; AID 504832, 2011; actives 5.9% (n = 310,000); P. falciparum luciferase growth in erythrocytes, 48 h; Potency, µM (top dose mostly 28.7 µM), for the others: at the top dose activity change, negative = inhibition, usual class: inhibitors
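Read-out is firefly luciferase luminescence from an integrated reporter in P. falciparum, so falling signal marks reduced parasite growth. Infected erythrocytes were at 2% hematocrit and 0.1% parasitemia (final) in Albumax-supplemented RPMI 1640.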
AmpC inh detg = qHTS Inhibitors of AmpC Beta-Lactamase (assay with detergent) | Potency, µM (highest dose often 114 µM), for the others: top-dose activity change, negative = inhibition, most hits filed as inhibitors | actives 0.041% (n = 370,000) | AmpC hydrolysis of nitrocefin, absorbance 480 nm, 0.01% Triton | P00811;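 note: 0% = no-compound wells and -100% = no-enzyme wells; nearly all actives have a fitted effect of over 25% in size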
Target sequence (P00811 whole entry, looked up): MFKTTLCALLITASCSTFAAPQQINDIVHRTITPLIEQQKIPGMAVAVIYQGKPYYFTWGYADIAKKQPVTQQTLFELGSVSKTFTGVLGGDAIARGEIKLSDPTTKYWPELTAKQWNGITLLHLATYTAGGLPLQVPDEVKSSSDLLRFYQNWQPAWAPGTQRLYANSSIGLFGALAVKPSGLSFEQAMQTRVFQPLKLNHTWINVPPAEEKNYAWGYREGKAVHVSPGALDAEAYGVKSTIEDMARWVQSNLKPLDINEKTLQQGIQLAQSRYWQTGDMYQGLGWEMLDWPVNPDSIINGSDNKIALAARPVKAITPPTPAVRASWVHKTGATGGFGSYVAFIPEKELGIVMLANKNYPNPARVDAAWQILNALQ
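AmpC (5.3 nM in the dispensed reagent) in 20 mM phosphate pH 7.0 with 0.01% (detergent screen) or 0.0001% Triton X-100 was preincubated with compounds for 15 min at room temperature. Nitrocefin was then added from an 800 uM solution, and hydrolysis was followed at 480 nm.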
AMA1-RON2 inh = qHTS for Inhibitors of AMA1-RON; Towards Development of Antimalarial Drug Lead: Primary Screen | AlphaScreen AMA1-biotinylated RON2 peptide binding | actives 0.2% (n = 360,000) | AID 720542, 2013 | Potency, µM (highest dose often 58.2 µM), for the others: top-dose activity change, negative = inhibition, usual class: inhibitors | Plasmodium falciparum AMA1 (3D7) - RON2 peptide interaction;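 note: 0% = vehicle wells and -100% = peptide control; nearly all actives have a fitted effect of over 45% in size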
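AMA1 (3D7) with his tag at 25 nM final met compounds first, then biotinylated RON2 peptide at 25 nM; detection used donor plus acceptor beads, 10 µg/mL apiece, read by AlphaScreen after 30 min at room temperature.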
Pf growth 96h = Primary qHTS for delayed death inhibitors of the malarial parasite plastid, 96 hour incubation; P. falciparum luciferase reporter growth, 96 h; Potency, µM (series often up to 28.7 µM), for the others: top-dose activity change, negative = inhibition, usual class: inhibitors; actives 6.9% (n = 320,000)
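Cell-based qHTS: luciferase-tagged P. falciparum in erythrocytes (2% hematocrit, 0.05% parasitemia final) incubated with compounds for 96 hours, 37 C, 5% CO2; luciferase detection reagent then added and luminescence measured.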
HCV inhibitor = qHTS Assay for Inhibitors of Hepatitis C Virus (HCV) | Huh7.5.1 HCVcc-Cre infection, luciferase reporter, 44 h | Potency, µM (series often up to 41.8 µM), for inactives: top-dose activity change, negative = inhibition, most hits filed as inhibitors | actives 3.4% (n = 340,000)
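1,000 cells/well; 4 h culture; + compound; + HCVcc-Cre (~0.5 moi); 44 h; luciferase substrate, RT 15 min; read 15 sec.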
AmpC no deterg = qHTS Inhibitors of AmpC Beta-Lactamase (assay without detergent); P00811; AmpC nitrocefin hydrolysis, absorbance 480 nm, 0.0001% Triton; Potency, µM (series often up to 57.1 µM), for inactives: at the top dose activity change, negative = inhibition, actives largely listed as inhibitors; actives 0.52% (n = 330,000);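 note: plate controls were no compound for no effect and no enzyme for full effect; nearly all actives have a fitted effect of over 20% in size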
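20 mM phosphate pH 7.0 + 0.01% (detergent screen) or 0.0001% Triton X-100; 5.3 nM AmpC reagent; cpd preinc 15 min RT; nitrocefin (800 uM stock) to start; A480 q20 s × 4 min; Activity was normalised to no-enzyme and no-compound control wells.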
Numbers without * were called inactive; ? = inconclusive; · = no result shown; [ ] = remark or other dose. Most compounds without a hit are left out; they make up all but 11% or so of the library. Calls come from the whole dose curve; as a rule, active = well fitted curve in the direction sought with a large enough effect; inconclusive = small, poorly fitted or top-dose-only effect, or another doubt; inactive = no such curve, though single readings can be large; an effect the other way counts as inactive or inconclusive. Unless noted, % is set by controls: 0 for no effect and ±100 for the full control effect; potency is the fitted concentration of half-maximal effect.

SMILES	Pf growth 48h	AmpC inh detg	AMA1-RON2 inh	Pf growth 96h	HCV inhibitor	AmpC no deterg
Cc1cc(NC(=O)CCC(=O)N(Cc2ccco2)C2(C(=O)NC3CCCCC3)CCCCC2)no1	-25%	-6%	-5%	1.3µM*	?	25%
COc1ccc(CCCc2nnc(SCC(=O)Nc3ccc(C)cc3C)o2)cc1	·	7%	·	·	·	·
Cc1ccc2c(C)nc(NC3=NCN(CCc4ccccc4)CN3)nc2c1	2.6µM*	?	·	239%	·	-25%
COc1ccc(CC2(CO)CCN(S(=O)(=O)c3sccc3C)CC2)cc1	?	4%	-12%	12µM*	-18%	4%
COc1cc2nc(Nc3ccc(F)cc3)nc(N)c2cc1OC	0.52µM*	-7%	-4%	27%	?	4%
CSc1nc(NCC(C)C)c2c3c(sc2n1)CN(C)CC3	?	2%	28%	3.3µM*	?	20%
COc1cccc(OC)c1C(=O)NC(=S)Nc1ccc2c(c1)C(=O)N(C)C2=O	1.7µM*	4%	19%	?	10%	-7%
CCOC(=O)c1c(NC(=O)Cc2cccs2)sc(C)c1C	-2%	-2%	2%	·	35µM*	-22%
CCC(C)c1ccccc1N1CC(C(=O)Nc2ccccc2N2CCCC2)CC1=O (stereo not drawn)	?	5%	5%	?	?	154%
CCOC(=O)c1sc2c(c1C)c(=O)n(Cc1ccccc1)c(=O)n2CCN(C)C	?	-14%	-10%	2.1µM*	-7%	142%
O=C(c1cnn2ccccc12)N(Cc1ccco1)C1CCCC1	·	?	-8%	10µM*	-10%	-3%
O=C(CC1C(=O)NCCN1Cc1c(F)cccc1Cl)NCCCOc1cccnc1 (stereo not drawn)	-16%	-8%	4%	15µM*	5%	41%
COc1cccc2c(=O)n(CC(=O)Nc3ccc(F)cc3F)ccc12	-1%	?	0%	0%	9%	25µM*
Cc1nn(CC(=O)NC2CC2)c(=O)c2cc3ccccc3n12	·	8%	·	·	·	·
COc1ccc(O)c(C(=O)c2cnc3c(c2)c(=O)[nH]c(=O)n3C)c1	11%	?	-5%	?	?	-16%
Cc1ccc(C(=O)N/N=C\c2ccc[nH]2)cc1[N+](=O)[O-]	24%	-9%	47%	2%	4.5µM*	0%
COc1ccccc1CN1C(=O)CN(C2CCCCCC2)C(=O)C1c1ccc(C)cc1 (stereo not drawn)	·	9%	·	·	·	·
CC(NS(=O)(=O)c1ccc2c(c1)CCN2C(=O)CCCC(=O)O)c1ccccc1 (stereo not drawn)	·	1%	·	·	·	·
Cc1cccc(NC(=O)Cn2nnc3sc4c(c3c2=O)CC(C)(C)OC4)c1	4%	-1%	13%	-10%	?	-6%
COc1ccc(Cl)cc1NC(=O)C1Cc2ccccc2CN1S(C)(=O)=O (stereo not drawn)	-26%	-10%	6%	-2%	-4%	-3%
C1CC1Cc1noc(CN2CCN(C3C4CC5CC(C4)CC3C5)CC2)n1 (stereo not drawn)	20%	-3%	-7%	13µM*	4%	-10%
COc1ccc(CNC(=O)C2CCN(C(=O)[C@@H](CC(C)C)NC(=O)OC(C)(C)C)CC2)cc1	9.3µM*	-1%	·	-16%	·	140%
CC(=Nc1cccc(C)c1)c1sc2ccccc2c1O	118%	0%	66%	216%	?	-19%

Bioassay records from PubChem BioAssay.
